Compound activity: PubChem, National Center for Advancing Translational Sciences (NCATS)
The list is not random: actives were taken first. Their share in the collection is about 2.4%.
D2 PAM-1 – Beta-Arrestin HTS for Positive Allosteric Modulators of the Human D2 Dopamine Receptor: Potentiators | D(2) dopamine receptor (Homo sapiens), P14416 | DiscoveRx D2 beta-arrestin cells, luminescence, 90 min; 100% = 57 uM dopamine signal | potentiation, % (concentration not given with the values) | 360,000 tested, 0.23% active | AID 624464, 2012; in the data active = potentiation above about 50%
Target sequence (P14416 whole entry, looked up): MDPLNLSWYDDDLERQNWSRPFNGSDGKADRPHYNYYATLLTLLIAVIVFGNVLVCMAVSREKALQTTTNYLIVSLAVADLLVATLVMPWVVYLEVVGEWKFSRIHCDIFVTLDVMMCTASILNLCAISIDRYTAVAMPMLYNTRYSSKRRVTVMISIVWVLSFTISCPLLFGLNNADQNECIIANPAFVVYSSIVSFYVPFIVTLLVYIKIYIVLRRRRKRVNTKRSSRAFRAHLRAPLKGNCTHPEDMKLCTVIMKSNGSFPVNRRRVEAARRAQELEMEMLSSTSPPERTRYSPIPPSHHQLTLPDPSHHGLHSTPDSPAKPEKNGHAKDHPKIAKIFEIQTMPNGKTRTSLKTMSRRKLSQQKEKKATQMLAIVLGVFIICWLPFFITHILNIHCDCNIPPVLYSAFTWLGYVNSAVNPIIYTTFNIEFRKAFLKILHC
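PathHunter beta-arrestin assay in DiscoveRx D2 cells. Compounds were added with an EC20 of dopamine (50 nM final) for 90 min at 37 deg C. Luminescence was read 1 h after detection reagent, with 57 uM dopamine as the EC100 control.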
D2 ag-1 – HTS Assay for Allosteric Agonists of the Human D2 Dopamine Receptor: Primary Screen for Agonists; D(2) dopamine receptor (Homo sapiens), P14416; HEK293 T-REx D2 cells, calcium flux agonist mode; activation, % at 2 µM; AID 485358, 2010; 340,000 tested, 0.53% active;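 active = activation over 3 SD above normal in the single-dose calcium agonist read, cut at about 30% in these data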; also: 0% is about no effect
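In this primary screen, compounds producing a positive calcium signal within 180 s of addition to tetracycline-induced, force-coupled HEK293 Trex D2 cells are flagged; cells are dye-loaded with a no-wash calcium kit beforehand.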
D2 ag-2 – Beta-Arrestin HTS for Positive Allosteric Modulators of the Human D2 Dopamine Receptor: Agonists; 360,000 tested, 0.084% active; DiscoveRx PathHunter D2 beta-arrestin, luminescence, 90 min; 100% = 57 uM dopamine signal; activation, % (no concentration beside the values); D(2) dopamine receptor (Homo sapiens), P14416; AID 624465, 2012; in the data active = activation above about 40%
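Agonist mode: compounds alone added to overnight-plated D2 PathHunter cells for 90 min at 37 C, with 57 uM final dopamine (EC100) defining full response. Beta-arrestin recruitment detected by chemiluminescent reagent, read after 1 h at ambient temperature.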
D2 PAM-2 – HTS Assay for Positive Allosteric Modulators of the Human D2 Dopamine Receptor: Primary Screen for Potentiators; D(2) dopamine receptor (Homo sapiens), P14416; 340,000 tested, 0.34% active; HEK293 T-REx D2, calcium flux, EC20 dopamine potentiation; AID 485347, 2010; potentiation, % at 10 µM;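 active = potentiation over 3 SD above the plate norm, cut at about 30% in these data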; also: 0% is about no effect
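Using a no-wash calcium dye in inducible, force-coupled HEK293 Trex cells expressing D2, we tracked fluorescence each second for 180 s after compound, then for 180 s after EC20 dopamine to detect augmented signalling.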
D2 antagonist – HTS Assay for Allosteric Antagonists of the Human D2 Dopamine Receptor: Primary Screen for Antagonists; HEK293 TREx D2 cells, calcium flux, dopamine EC80; inhibition, % at 10 µM; 340,000 tested, 2% active; AID 485344, 2010; in the data active = inhibition above about 30%; inactive = below that, where a call was filed; also: 0% is about no effect
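Tetracycline-induced HEK293 TREx cells expressing D2 receptor forced-coupled to calcium signalling, loaded with no-wash calcium dye. Compounds added and calcium flux read 180 s, then dopamine added at EC80 and read a further 180 s.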
* marks the source's active call; other numbers are inactive results; ? = inconclusive; / = not tested or not shown; ! = a repeat was not active.

SMILES	D2 PAM-1	D2 ag-1	D2 ag-2	D2 PAM-2	D2 antagonist
c1ccc(Cn2nnnc2C(c2cccs2)N2CCSCC2)cc1 (stereo unspecified)	-10.6	0.3	-1.8	-12.7	32.9*
CCCn1c(-c2cccc([N+](=O)[O-])c2)nc2c1c(=O)[nH]c(=O)n2Cc1ccccc1	-1.5	2.4	-4.0	9.9	-4.9
COc1cccc2cc(-c3nc(Nc4cccc(C)c4C)sc3C)c(=O)oc12	/	0.3	/	5.4	/
CC(C)Cc1cc(CN2CCC(CO)(Cc3ccccc3)CC2)[nH]n1	-18.2	-1.4	-0.4	-22.7	47.4*
CN(C)c1ccc(/C=C/C(=O)c2cccc(Br)c2)cc1	-6.0	112.9*	2.0	-2.8	2.0
Oc1ccc2nnc3c(Br)cnn3c2c1	11.6	52.9*	?	5.7	-8.8
O=C(NCCOc1ccccc1)c1ccc2c(c1)S(=O)(=O)c1cc(Cl)ccc1C2=O	72.9*	/	7.4	/	/
CC(Sc1nnc2ccc3ccccc3n12)C(=O)Nc1ccc(Cl)cc1 (stereo unspecified)	/	-0.6	/	8.5	/
O=C(c1ccc(S(=O)(=O)Nc2ccccc2)cc1)N1CCC1	-20.1	-0.7	-1.9	1.1	1.4
COc1ccc(NC(=O)C2CCCN2S(=O)(=O)c2ccc3c(c2)CCCC(=O)N3)cc1Cl (stereo unspecified)	/	-0.6	/	4.4	/
CC(C)OCCCNC(=O)CSc1c2c(nc3ccc(Cl)cc13)CCCC2	/	-1.1	/	2.2	/
O=C(c1ccc2c(c1)OCO2)C1CCCN(C2CCN(CCc3ccccc3)CC2)C1 (stereo unspecified)	-11.8	-0.9	-1.5	-27.8	69.8*
Cc1ccc(OCC(=O)Nc2ccc3c(c2)nc(CCN2CCN(c4ccccn4)CC2)n3C)cc1	-24.7	/	1.8	/	/
COc1ccc(S(=O)(=O)NCC(=O)N(CC(=O)NCc2ccco2)C2CCCC2)cc1	-4.9	1.0	-4.9	-5.0	46.7*
Cc1nnc(NC(=O)c2ccc(S(=O)(=O)N3CCCCCC3)cc2)o1	-16.6	0.2	-2.6	10.0	0.3
COc1ccc(CCNC(=O)COC(=O)C2CC2)cc1	0.6	0.6	-2.9	-0.5	31.3*
CCc1cccc(C)c1NC(=O)c1cnn(-c2ccc(OC)cc2)c1C1CCN(C(=O)OC(C)(C)C)CC1	/	-0.3	/	-1.2	/
CCOC(=O)CNC(=O)c1cc(OC)cc(OC)c1	-1.2	-0.5	3.7	/	38.6*
Cc1[nH]n2c(=O)c3c(nc2c1-c1ccc(F)cc1)CCCC3	-16.7	-0.9	-5.8	-21.7	35.6*
Cc1cc(S(=O)(=O)Nc2ccc3[nH]c(=O)sc3c2)ccc1F	/	-0.4	/	-0.2	/
COc1ccc(-c2onc(C)c2C)cc1S(=O)(=O)NCc1ccc(C)o1	/	-0.5	/	-4.7	/
COc1ccccc1NC(=O)CSc1nnc(-c2nonc2NC(C)=O)n1-c1ccccc1	/	2.0	/	0.7	/
Cc1ccccc1NC(=O)C1(C)Cc2ccccc2C(=O)O1 (stereo unspecified)	-5.9	1.6	-2.5	33.5*	-9.8
Cc1cc(Nc2ccccc2)c2c([N+](=O)[O-])cc(C)c(C)c2n1	18.4	-0.7	-1.3	39.5*	-14.4
CCCCCCSc1ccc(-c2nc3ccc(C)cn3c2NCc2ccccc2)cc1	-4.5	0.2	-1.8	-5.9	34.2*
SMILES	D2 PAM-1	D2 ag-1	D2 ag-2	D2 PAM-2	D2 antagonist
O=[N+]([O-])c1nn(-c2ccc3c(c2)OCCO3)n(O)c1=NCc1ccc(F)cc1	142.5*	-1.4	?	15.4	-11.1
CCn1c(CNC(=O)c2ccc(OC)cc2)nnc1SCC(=O)Nc1ccc(F)cc1	/	0.7	/	8.9	/
Brc1ccccc1OCCCCCN1CCCC1	/	-1.2	/	-22.3	-23.9
CC(=O)O/N=C/c1c(N2CCOCC2)n(C)c2ccccc12	62.2*	/	13.3	/	/
Cc1ccc(S(=O)(=O)N2CCC(n3c(C)nc4cccnc43)CC2)c(C)c1	/	-0.8	/	-0.1	/
CC(C)OCCCNC(=O)c1cn(C)c2ccc(S(=O)(=O)N3CCCCCC3)cc2c1=O	/	-0.8	/	0.7	/
O=C(Nc1ccccn1)c1ccc2c(c1)S(=O)(=O)c1ccccc1C2=O	-0.7	1.5	1.3	13.2	-7.9
COc1nc(C)ccc1-c1noc(-c2ccncc2)n1	-7.6	0.2	-1.4	37.9*	-19.9
O=C(NCc1ccc(F)cc1)c1ccc(CS(=O)Cc2ccc(Cl)cc2)o1 (stereo unspecified)	/	-0.9	/	2.4	/
O=C(O)/C=C/c1ccc(-c2cccc(C(F)(F)F)c2)o1	1.4	-0.5	-4.5	42.8*	-5.0
O=C(CN1CCc2ccccc2C1)Nc1ccc(F)cc1	-2.6	0.2	1.4	7.3	-5.7
CC(NC(=O)Cn1cc2c(n1)CCCCC2)c1ccccc1 (stereo unspecified)	-0.1	-0.3	-2.5	0.9	35.3*
CNc1oc(-c2cccs2)nc1C#N	9.3	/	0.0	/	/
O=C(Nc1ccc(F)c(F)c1)c1cc(S(=O)(=O)NCc2ccc3c(c2)OCO3)ccc1F	/	-1.2	/	-16.0	/
CCOc1ccc(C(CC(=O)O)NC(=O)C(CC)c2ccccc2)cc1 (stereo unspecified)	-4.0	0.6	4.0	-6.2	35.3*
CCN(CC)CCCC(C)Nc1c2ccc(Cl)cc2nc2ccc(OC)cc12 (stereo unspecified)	/	6.9	/	0.6	-1.0
Cc1ccc(-n2nc3c(N4CCC(C(=O)NCc5ccc(C)o5)CC4)nnc(C)c3c2C)cc1	-9.1	0.3	2.6	31.3*	7.4
COc1ccc2nc(C)cc(Nc3ccc(Cl)c(Cl)c3)c2c1	/	/	/	3.4	/
O=C(CSc1nc2ccccc2o1)Nc1nc(-c2ccccc2)cs1	-12.6	-0.6	-2.6	-21.2	30.0*
COc1ccc(NC(=O)C2=C(C)Nc3nc(SCc4ccccc4C)nn3C2c2cc(OC)c(O)c(OC)c2)cc1 (stereo unspecified)	/	-0.7	/	11.5	/
COc1ccc(OCCCN2CCc3ccccc3C2)cc1	-26.4	-0.1	-1.1	-12.9	71.9*
CN(CC(=O)NNC(=O)CNC(=O)c1ccccc1F)S(=O)(=O)c1ccc(Cl)cc1	1.7	3.9	4.7	-0.1	-13.7
Cc1sc2ncnc(OCC(=O)N3CC(=O)Nc4ccccc43)c2c1C	-8.3	-0.7	-1.6	31.5*	-1.2
O=C(c1cccc2ccccc12)C1CCCN(C(=O)CCc2cnccn2)C1 (stereo unspecified)	-4.2	0.8	3.0	0.3	0.3
Cc1ccc(CCNC(=O)CCNS(=O)(=O)c2ccc3c(c2)oc(=O)n3C)cc1	-0.2	-0.1	-3.1	-10.8	/
COc1ccc(-n2c(Cc3cccn3C)nnc2SCC(=O)N2CCC(C)CC2)cc1	-1.4	-1.4	-3.0	-5.6	-12.9
COc1cc(NS(=O)(=O)c2cc3[nH]c(=O)[nH]c3cc2C)cc(OC)c1OC	/	/	/	13.1	/
O=C(Nc1nc2cc3c(cc2s1)OCCO3)c1ccc([N+](=O)[O-])o1	7.0	0.7	0.8	10.5	37.1*
